Screens: PubChem, National Center for Advancing Translational Sciences (NCATS)
HT1080 IDH1KD tx = HT-1080 IDH1 knockdown cell toxicity (counter line); AID 686971; 360,000 tested, 2% active; HT-1080 IDH1 knockdown viability, ATP luminescence, 48 h; Potency, µM (doses to about 46.1 µM), hits mostly cytotoxic
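% activity derives from luminescence (CellTiter-Glo), normalised to DMSO and no-cell wells. HT-1080-IDH1KD cells, 750/well, had 48 h compound exposure at 37 °C.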
TDP1 cell CPT = growth inhibition of DT40 Tdp1-/-;hTDP1 cells with camptothecin (screen for TDP1 inhibitors). chicken DT40 Tdp1-/-;hTDP1 cells + 20 nM CPT, ATP luminescence, 48 h. Potency, µM (titrated, usually from 46.2 µM), actives largely listed as inhibitors. 420,000 tested, 12% active. AID 686979; also: nearly all actives have a fitted effect of over 55% in size
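Chicken DT40 Tdp1-/- cells complemented with human TDP1, 400 cells/well, exposed to compounds plus 20 nM camptothecin for at least 48 h at 37 C; viability read as ATP content by CellTiter-Glo luminescence.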
TDP1 cell noCPT = qHTS for Inhibitors of human tyrosyl-DNA phosphodiesterase 1 (TDP1): qHTS in cells in absence of CPT; 420,000 tested, 15% active; AID 686978, 2013; DT40 Tdp1-/- hTDP1 cells, no CPT, ATP luminescence, 48 h; Potency, µM (highest dose often 46.2 µM), usual class: inhibitors; also: nearly all actives have a fitted effect of over 55% in size
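Camptothecin absent (DMSO only). Human TDP1-complemented DT40 knockout cells, 400 cells/well, 37 °C for minimum 48 hr; ATP measured via CellTiter-Glo, 30 min dark incubation, luminescence.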
IL-1B inflam inh = inhibitors of inflammasome signaling (IL-1 beta secretion). THP-1 LPS/ATP IL-1B secretion, AlphaLISA, 16 h; active compounds read low. activity change, % at 57.5 µM. 360,000 tested, 4.7% active. AID 743279; in the data active = activity change below about -50%; inconclusive = mostly about -30% to -49%
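Secreted IL-1B measured by AlphaLISA bead assay after 16 h compound exposure of THP-1 cells; compounds (final up to 57.5 uM) added 1 h before LPS (250 ng/mL) and ATP (1.25 mM) stimulation; lower signal means less secretion.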
HT1080NT lethal = kills 2HG-producing HT-1080-NT fibrosarcoma cells | HT-1080-NT fibrosarcoma viability, CellTiter-Glo ATP luminescence, 48 h | Potency, µM (doses to about 46.1 µM), usual class: cytotoxic | 360,000 tested, 1.6% active | AID 686970;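 also: NT is the 2HG producing partner of a matched IDH1 knockdown line; nearly all actives have a fitted effect of over 55% in size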
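Viability of the 2HG-overproducing fibrosarcoma line after 48 hours of compound exposure at 37 degrees C was determined by luminescence with CellTiter-Glo, and concentration-effect curves were then fitted and categorized.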
A number is an active result; n = inactive; u = inconclusive; x = no result shown; [ ] = another dose, or the depositor's remark. Only some compounds are listed: those with a hit (about 19% of all), similar ones and a draw of the others. Unless noted, calls follow the shape of the dose curve; as a rule, active = well fitted curve in the direction sought with a large enough effect; inconclusive = small, poorly fitted or top-dose-only effect, or another doubt; inactive = no such curve, though single readings can be large; an effect the other way counts as inactive or inconclusive.

SMILES | HT1080 IDH1KD tx | TDP1 cell CPT | TDP1 cell noCPT | IL-1B inflam inh | HT1080NT lethal
COc1ccc(Cl)cc1NC(=O)CN(C)C(=O)C12CC3CC(CC(Cl)(C3)C1)C2 | u | u | 23.1µM | n | n
CCOCC(=O)Nc1ccc(-c2cn3cccnc3n2)cc1 | n | 15µM | n | n | n
COc1ccccc1OCCn1c(NC(=O)c2ccccc2Cl)nc2ccccc21 | x | 23µM | 16µM | x | x
CN(C)C(=O)c1ccc(Nc2nc(-c3cccs3)nc3ccccc23)cc1 | u | 10µM | 7.3µM | -74 | u
COc1cccc(C(=O)Nc2c(C(=O)NC(C)(C)C)oc3ccccc23)c1 | x | 18µM | u | x | x
O=S1(=O)CCN(c2ccccc2CC(c2c[nH]c3ccccc23)c2c[nH]c3ccccc23)CC1 | u | 8.2µM | 13µM | n | u
O=C(Cn1c(=O)n(Cc2ccc3c(c2)OCO3)c(=O)c2oc3ccccc3c21)Nc1ccccc1 | x | n | n | x | x
COc1ccc(-n2c(-c3ccco3)nc3c(cnn3-c3ccc(C)cc3)c2=O)cc1 | n | 11.6µM | 11.6µM | n | n
Cc1ccc(C(O)c2ncc(-c3cccc(C(F)(F)F)c3)[nH]2)cc1 (configuration not stated) | n | u | 18µM | n | n
COc1cccc(-c2ncn(CCc3ccccc3OC)c2C(C)C)c1 | 15µM | 7.3µM | 5.8µM | n | 13µM
CCOC(=O)C(C)n1nc(C)c2sc3ccccc3c2c1=O (configuration not stated) | n | u | u | n | n
S=c1nc2ccccc2c2nc(-c3ccccc3)[nH]n12 | n | 21µM | 9.2µM | n | n
COc1cc(OC)c2c(-c3cccc(-c4cccc(C)c4)c3)cc(=O)oc2c1 | 5.8µM | 4.1µM | 3.7µM | n | u
COc1ccc(CCn2c(=N)c(C(=O)NCC3CCCO3)cc3c(=O)n4ccccc4nc32)cc1OC (configuration not stated) | n | 7.3µM | 2.9µM | u | n
S=C(Nc1ccc(Cl)cc1)c1nc2ccccc2[nH]1 | u | u | u | n | u
COCc1c(C(=O)N/N=C/c2cccc3ccccc23)nnn1-c1nonc1N | n | n | n | n | n
COC1CCN(C(=O)C2CCC(=O)N(C3CCCCCC3)C2)CC1 (configuration not stated) | n | n | n | n | n
Cc1ccc(-c2n[nH]c(=S)c3ccccc23)cc1S(=O)(=O)NCC1CCCO1 (configuration not stated) | n | u | u | u | u
COc1ccc(-c2[nH]c(-c3ccccc3)nc2SCC(=O)Nc2ccc3c(c2)OCO3)cc1 | x | u | 21µM | x | x
COc1ccc(OC)c(S(=O)(=O)NCC(c2ccco2)S(=O)(=O)c2ccccc2)c1 (configuration not stated) | n | n | n | n | n
CCOc1ccccc1NS(=O)(=O)c1ccc2oc(=O)ccc2c1 | n | n | u | n | n
CC(C)(C)[C@@H]1C=C(C(=O)Nc2ccccc2)O[C@H](OCc2ccc(CO)cc2)C1 | n | 23µM | 21µM | u | n
NC(=O)COC(=O)c1c2c(nc3ccccc13)CCCC2 | n | n | n | n | n
COc1ccc(NC(=O)c2ccco2)cc1NC(=O)c1cc(Cl)ccc1OC | x | n | n | x | x
COc1ccccc1C(=O)Nc1ncc2c(n1)CC(c1ccco1)CC2=O (configuration not stated) | n | u | u | n | n
SMILES | HT1080 IDH1KD tx | TDP1 cell CPT | TDP1 cell noCPT | IL-1B inflam inh | HT1080NT lethal
Cc1nc2ccccc2nc1OCc1cccc(Cl)c1 | n | u | 15µM | n | n
COc1cc(NC(C)CCc2ccccc2)cc(OC)c1OC (configuration not stated) | n | 13µM | 10µM | n | n
Cc1cccc(-n2ccnc2SCC(=O)Nc2cc(C)on2)c1 | n | u | u | n | n
CCCCCn1c(=O)[nH]c2cc(C(=O)NCCCN(C)Cc3ccccc3)ccc2c1=O | n | n | n | n | n
CCOc1ccc(CCNC(=O)CCSCc2cccc(Cl)c2)cc1OCC | x | u | 20.6µM | x | x
O=S(=O)(Nc1ccc(-c2cn3c(n2)SCC3)cc1)c1ccccc1F | n | n | n | n | n
N=c1oc2ccc(Br)cc2cc1C(=O)NC1CCCCCC1 | n | 16.4µM | 9.2µM | n | n
C=CCCCCCCCCC(=O)O | x | n | n | x | x
Cc1ccc2c(C)c(C(=O)N(Cc3ccc(N(C)C)cc3)C3CCS(=O)(=O)C3)oc2c1 (configuration not stated) | n | u | u | n | n
S=C(NCCCN1CCOCC1)Nc1ccc(Cl)c(Cl)c1 | n | n | n | n | n
Cc1ccc(OC(=O)c2ccc(S(=O)(=O)N(C)C)cc2)c(-n2nc3ccccc3n2)c1 | n | n | n | n | n[9.24 µM]
